Unmarked numbers belong to inactive results. Inconclusive results are not listed. Where a call stands in place of a potency, no number is given. Active and inactive are the calls of the source. Unless noted, the call rests on the fitted dose curve; in most records, active means well fitted curve in the direction sought with a large enough effect in the repeat runs; inconclusive means weak or mixed curves; inactive means no such curve, though single readings can be large; an effect the other way counts as inactive or inconclusive.
Legend:
[1] = qHTS assay to identify small molecule antagonists of the androgen receptor (AR) signaling pathway using the MDA cell line in the presence of 0.5 nM R1881 - cell viability counter screen (AID 1259242); further: nearly all actives have a fitted effect of over 45% in size
Method in brief: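 Human breast carcinoma MDA-kb2 cells, cultured without CO2, receive compounds alongside 0.5 nM (final) R1881 agonist. After 16 hr at 37C, viability is taken as live-cell protease signal.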

[2] = biological target: Estrogen receptor (Homo sapiens) (UniProt P03372); assay: qHTS assay to identify small molecule antagonists of the estrogen receptor alpha (ER-alpha) signaling pathway using the BG1 cell line in the presence of 0.1 nM 17-beta-estradiol (AID 1259244); further: nearly all actives have a fitted effect of over 50% in size; further: potency means the concentration at half of the fitted maximal effect
Method in brief: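 Seeding of stripped-serum-adapted VM7Luc4E2 cells, 24 h attachment, compound transfer, then 0.1 nM final 17beta-estradiol; after 22 h incubation, ONE-Glo reagent and luminescence reading.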

[3] = qHTS assay to identify small molecule HDAC inhibitors (AID 1259364);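 further: wild-type HCT-116 cells with endogenous class I/II HDAC activity; top concentration of the series differs between compounds; nearly all actives have a fitted effect of over 45% in size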
Method in brief: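 After a 2 hr compound incubation (37C, 5% CO2), HCT-116 cells seeded at 1,500/well the day before received HDAC-Glo reagent; signal read as luminescence after 30 min at room temperature.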

[4] = qHTS assay to identify small molecule HDAC inhibitors - cell viability counter screen (AID 1259365); further: series mostly up to about 92 µM; nearly all actives have a fitted effect of over 50% in size
Method in brief: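 HCT-116 (wild type), 1,500 cells/well, overnight 37C/5% CO2; compound in DMSO 2hr; CellTiter-Glo 30min RT; luminescence read.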

[5] = qHTS assay to identify small molecule agonists of the sonic hedgehog signaling (Shh) pathway - cell viability counter screen (AID 1259366); further: nearly all actives have a fitted effect of over 50% in size; further: potency means the concentration at half of the fitted maximal effect
Method in brief: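 CellTiter-Fluor fluorescence read-out, 1 hr at 37C, added after 23hr compound exposure. Cells: 3T3 Gli1-Luc, an NIH/3T3 clone with stably integrated Gli1-Luc reporter, plated 4hr before compound.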

[6] = qHTS assay to identify small molecule antagonists of the sonic hedgehog signaling (Shh) pathway - cell viability counter screen (AID 1259367); further: nearly all actives have a fitted effect of over 55% in size; further: potency means the concentration at half of the fitted maximal effect
Method in brief: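 Fluorescence read-out (CellTiter-Fluor, 1 hr at 37C) taken after 23 hr compound treatment of 3T3 Gli1-Luc cells stimulated with conditioned medium. Cells were seeded at 2,000 per well and pre-incubated 4 hr.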

[7] = qHTS assay to identify small molecule antagonists of the sonic hedgehog signaling (Shh) pathway (AID 1259369; calls by dose curve; further: nearly all actives have a fitted effect of over 45% in size; further: potency means the concentration at half of the fitted maximal effect)
Method in brief: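 Gli1 transcriptional reporter (firefly Luc) in NIH/3T3 background, conditioned-medium activated. 24hr exposure, luminescence endpoint.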

[8] = biological target: Estrogen receptor beta (Homo sapiens) (UniProt Q92731); assay: qHTS assay to identify small molecule agonists of the estrogen receptor beta (ER-beta) signaling pathway (AID 1259377; active means well fitted activation curve with a large enough effect in the signal ratio in the repeat runs, not every such curve was filed as active; the % refers to the signal ratio)
Method in brief: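 Beta-lactamase reporter readout: fluorescence of LiveBLAzer B/G FRET substrate after 2 h at room temperature, following 16 h compound treatment of ER-beta-UAS-bla HEK293T cells at 37C in 2% charcoal-stripped FBS medium.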

[9] = biological target: Estrogen receptor beta (Homo sapiens) (UniProt Q92731); assay: qHTS assay to identify small molecule antagonists of the estrogen receptor beta (ER-beta) signaling pathway (AID 1259378; active means well fitted inhibition curve with a large enough effect in the signal ratio in the repeat runs, not every such curve was filed as active; the % refers to the signal ratio; further: potency means the concentration at half of the fitted maximal effect)
Method in brief: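 ER-beta-UAS-bla HEK293T cells in 2% charcoal-stripped FBS medium treated with compound plus 1nM final 17-beta-estradiol for 16 hr at 37C. Beta-lactamase reporter read by FRET substrate fluorescence after 2 hours at room temperature.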

[10] = qHTS assay to identify small molecule agonists of the androgen receptor (AR) signaling pathway in the presence of an antagonist - cell viability counter screen (AID 1259379); further: nearly all actives have a fitted effect of over 25% in size; further: potency means the concentration at half of the fitted maximal effect
Method in brief: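 Counter screen for cell viability run in parallel with the AR agonist-mode luciferase assay. MDA-kb2 cells were co-treated with nilutamide (3.0uM final) and compounds, then incubated 16 hr at 37C, and CellTiter-Fluor fluorescence was measured.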

[11] = qHTS assay to identify small molecule agonists of the estrogen receptor beta (ER-beta) signaling pathway - cell viability counter screen (AID 1259380); further: nearly all actives have a fitted effect of over 30% in size; further: potency means the concentration at half of the fitted maximal effect
Method in brief: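 In this qHTS counter screen, HEK293T cells carrying an ER-beta/UAS beta-lactamase reporter, grown in 2% charcoal-stripped FBS, received compound for 16 hr; ATP-based CellTiter-Glo luminescence was then read after 30 min at room temperature.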

[12] = qHTS assay to identify small molecule antagonists of the estrogen receptor beta (ER-beta) signaling pathway - cell viability counter screen (AID 1259382); further: nearly all actives have a fitted effect of over 55% in size; further: potency means the concentration at half of the fitted maximal effect
Method in brief: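 HEK293T ER-beta-UAS-bla, 2% charcoal-stripped FBS; compounds + 1nM E2 16 hr 37C; CellTiter-Glo luminescence, 30 min RT.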

[13] = biological target: Estrogen receptor (Homo sapiens) (UniProt P03372); assay: qHTS assay to identify small molecule agonists of the estrogen receptor alpha (ER-alpha) signaling pathway in the presence of an antagonist (AID 1259383; calls by dose curve; further: top concentration of the series differs between compounds; nearly all actives have a fitted effect of over 15% in size)
Method in brief: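 ER-alpha agonism measured under antagonist challenge: 10.0nM ICI-182,780 (final) plus compound, 15 concentrations, 22hr, VM7Luc4E2 ERE-luciferase cells. Read by luminescence.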

[14] = qHTS assay to identify small molecule agonists of the sonic hedgehog signaling (Shh) pathway (AID 1259368; calls by dose curve;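 further: NIH/3T3-derived 3T3Gli1-Luc cells carrying a stable Gli1-driven firefly luciferase reporter; series mostly up to about 92 µM; nearly all actives have a fitted effect of over 15% in size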)
Method in brief: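 Stable NIH/3T3 Gli1-Luc reporter clone; 24 hr cpd exposure after a 4 hr settling period; luminescence endpoint.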

[15] = qHTS assay to identify small molecule agonists or antagonists of the thyroid stimulating hormone receptor (TSHR) signaling pathway - wild type cell line counter screen (AID 1259384; calls by dose curve)
Method in brief: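 Wild-type Hek293 cells, 800/well, 18 h at 37C, then compound with Ro20-1724 for 30 min RT. cAMP by HTRF (cAMP-d2/anti-cAMP cryptate), 1 h RT, fluorescence read. 15 concentrations, triplicates.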

[16] = biological target: Thyrotropin receptor (Homo sapiens) (UniProt P16473); assay: qHTS assay to identify small molecule antagonists of the thyroid stimulating hormone receptor (TSHR) signaling pathway (AID 1259385; calls by dose curve; further: nearly all actives have a fitted effect of over 20% in size)
Method in brief: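 TSHR-HEK293 cells (800/well) plated 18 h, then compounds with Ro20-1724 and TSH at 1.5 ng/mL final, 30 min at room temperature. cAMP quantified by HTRF (cAMP-d2/anti-cAMP-cryptate, 1 h); 15 concentrations in triplicate.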

[17] = qHTS assay to identify small molecule phospholipidosis (PLD) inducers (AID 1259344; active means well fitted curve in the direction sought with a large enough effect; an effect the other way counts as inactive or inconclusive)
Method in brief: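 Read-out is LipidTOX Red fluorescence (ex 595/em 615) imaged in HepG2 cells after 24 h compound exposure at 37 C, with Hoechst nuclear counterstain (ex 352/em 461) allowing per-cell normalisation.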

[18] = biological target: Androgen receptor (Homo sapiens) (UniProt P10275); assay: qHTS assay to identify small molecule antagonists of the androgen receptor (AR) signaling pathway using the MDA cell line in the presence of 0.5 nM R1881 (AID 1259243); further: potency means the concentration at half of the fitted maximal effect; nearly all actives have a fitted effect of over 50% in size
Method in brief: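 Cells: MDA-kb2 (MMTV-luc). Stimulus: 0.5 nM R1881. Time: 16 hr, 37C, no CO2. Detection: ONE-Glo luminescence after 30 min at RT.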

[19] = biological target: Androgen receptor (Homo sapiens) (UniProt P10275); assay: qHTS assay to identify small molecule agonists of the androgen receptor (AR) signaling pathway in the presence of an antagonist (AID 1259381; calls by dose curve; further: nearly all actives have a fitted effect of over 15% in size)
Method in brief: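 AR antagonist background: nilutamide 3.0uM final. Cell line: MDA-kb2, MMTV-driven luciferase, responsive to both AR and GR. Exposure 16hr, 37C, no CO2; ONE-Glo luminescence.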

Estrogen receptor beta (Homo sapiens), sequence (Q92731 whole entry, looked up): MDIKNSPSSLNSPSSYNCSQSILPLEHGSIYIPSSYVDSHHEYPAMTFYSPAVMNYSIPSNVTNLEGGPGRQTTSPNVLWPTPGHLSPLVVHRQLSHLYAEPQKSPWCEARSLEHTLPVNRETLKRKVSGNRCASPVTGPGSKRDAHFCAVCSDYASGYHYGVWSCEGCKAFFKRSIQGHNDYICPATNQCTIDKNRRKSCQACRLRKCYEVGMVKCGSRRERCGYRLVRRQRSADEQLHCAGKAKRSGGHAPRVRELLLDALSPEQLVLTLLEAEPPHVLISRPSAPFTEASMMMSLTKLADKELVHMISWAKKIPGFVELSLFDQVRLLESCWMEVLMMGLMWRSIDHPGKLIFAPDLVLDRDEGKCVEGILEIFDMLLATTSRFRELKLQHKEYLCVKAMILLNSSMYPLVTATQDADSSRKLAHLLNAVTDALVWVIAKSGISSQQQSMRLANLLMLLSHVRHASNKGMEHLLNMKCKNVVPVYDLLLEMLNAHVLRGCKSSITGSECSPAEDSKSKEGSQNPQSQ
Thyrotropin receptor (Homo sapiens), sequence (P16473 whole entry, looked up): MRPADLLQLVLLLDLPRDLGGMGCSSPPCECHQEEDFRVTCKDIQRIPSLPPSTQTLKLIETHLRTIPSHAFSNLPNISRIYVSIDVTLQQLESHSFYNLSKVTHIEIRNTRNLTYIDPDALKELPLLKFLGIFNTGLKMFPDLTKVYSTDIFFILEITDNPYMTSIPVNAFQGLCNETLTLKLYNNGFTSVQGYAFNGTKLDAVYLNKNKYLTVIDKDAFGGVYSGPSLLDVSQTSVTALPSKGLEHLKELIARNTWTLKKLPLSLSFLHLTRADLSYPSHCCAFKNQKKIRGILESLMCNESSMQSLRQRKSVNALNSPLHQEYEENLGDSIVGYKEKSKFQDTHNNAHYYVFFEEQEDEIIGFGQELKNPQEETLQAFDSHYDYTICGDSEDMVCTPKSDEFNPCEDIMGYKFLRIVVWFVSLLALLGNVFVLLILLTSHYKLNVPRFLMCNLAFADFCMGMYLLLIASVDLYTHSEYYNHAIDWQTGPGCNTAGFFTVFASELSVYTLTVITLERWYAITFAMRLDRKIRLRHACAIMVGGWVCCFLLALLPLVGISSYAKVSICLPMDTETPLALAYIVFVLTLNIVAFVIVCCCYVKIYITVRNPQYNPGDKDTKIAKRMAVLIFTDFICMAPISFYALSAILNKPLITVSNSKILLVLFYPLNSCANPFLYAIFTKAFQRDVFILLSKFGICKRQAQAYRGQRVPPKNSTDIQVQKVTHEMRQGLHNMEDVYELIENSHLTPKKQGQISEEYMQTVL
Estrogen receptor (Homo sapiens), sequence (P03372 whole entry, looked up): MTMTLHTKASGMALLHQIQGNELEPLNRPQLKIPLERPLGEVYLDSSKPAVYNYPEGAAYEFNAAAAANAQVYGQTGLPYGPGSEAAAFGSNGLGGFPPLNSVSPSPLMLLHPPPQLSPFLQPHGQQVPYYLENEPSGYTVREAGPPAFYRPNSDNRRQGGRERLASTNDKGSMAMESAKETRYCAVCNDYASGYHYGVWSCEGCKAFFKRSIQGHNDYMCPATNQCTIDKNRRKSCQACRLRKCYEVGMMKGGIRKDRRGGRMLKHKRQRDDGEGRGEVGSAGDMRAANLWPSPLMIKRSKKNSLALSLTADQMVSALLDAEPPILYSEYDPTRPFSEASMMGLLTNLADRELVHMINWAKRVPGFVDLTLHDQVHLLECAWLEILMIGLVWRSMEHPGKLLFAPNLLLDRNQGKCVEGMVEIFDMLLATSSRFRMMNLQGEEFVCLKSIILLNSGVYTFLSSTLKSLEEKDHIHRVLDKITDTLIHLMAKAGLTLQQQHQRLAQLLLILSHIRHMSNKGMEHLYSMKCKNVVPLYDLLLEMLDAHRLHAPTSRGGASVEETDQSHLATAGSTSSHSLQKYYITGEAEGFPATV
Androgen receptor (Homo sapiens), sequence (P10275 whole entry, looked up): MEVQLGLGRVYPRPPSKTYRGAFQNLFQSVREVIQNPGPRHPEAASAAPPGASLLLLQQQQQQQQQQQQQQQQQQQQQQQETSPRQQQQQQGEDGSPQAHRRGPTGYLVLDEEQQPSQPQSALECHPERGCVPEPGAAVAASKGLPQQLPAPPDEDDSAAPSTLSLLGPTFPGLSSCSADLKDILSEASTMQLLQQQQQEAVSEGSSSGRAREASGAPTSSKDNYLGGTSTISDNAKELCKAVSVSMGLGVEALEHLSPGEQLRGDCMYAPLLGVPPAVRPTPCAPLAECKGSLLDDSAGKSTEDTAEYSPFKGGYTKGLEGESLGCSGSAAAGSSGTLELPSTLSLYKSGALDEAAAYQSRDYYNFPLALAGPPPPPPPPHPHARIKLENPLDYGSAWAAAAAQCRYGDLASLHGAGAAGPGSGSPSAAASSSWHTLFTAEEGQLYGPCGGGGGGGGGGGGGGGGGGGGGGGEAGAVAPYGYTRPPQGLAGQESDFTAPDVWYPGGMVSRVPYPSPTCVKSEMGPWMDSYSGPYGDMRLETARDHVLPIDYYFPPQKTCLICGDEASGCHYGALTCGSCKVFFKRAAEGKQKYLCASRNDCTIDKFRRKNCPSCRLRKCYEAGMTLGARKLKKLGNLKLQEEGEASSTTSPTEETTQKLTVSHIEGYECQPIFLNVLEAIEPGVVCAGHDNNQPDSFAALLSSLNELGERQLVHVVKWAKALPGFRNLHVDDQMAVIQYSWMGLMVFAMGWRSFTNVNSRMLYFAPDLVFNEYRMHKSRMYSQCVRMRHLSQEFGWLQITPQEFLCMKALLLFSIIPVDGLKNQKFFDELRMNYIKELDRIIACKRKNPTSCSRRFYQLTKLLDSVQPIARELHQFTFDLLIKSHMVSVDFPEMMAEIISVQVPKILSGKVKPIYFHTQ

Row | Structure (SMILES) | outcome [1] | Potency [2] | Potency [3] | outcome [4] | Potency [5] | Potency [6] | Potency [7] | outcome [8] | Potency [9] | Potency [10] | Potency [11] | Potency [12] | Potency [13] | outcome [14] | Potency [15] | Potency [16] | outcome [17] | Potency [18] | Potency [19]
1 | N#Cc1ccncc1 | inactive | inactive | inactive | inactive | inactive | inactive | inactive | inactive | inactive | inactive | inactive | inactive | inactive | – | – | – | – | – | –
2 | Nc1cnn(-c2ccccc2)c(=O)c1Cl | inactive | inactive | inactive | inactive | – | inactive | – | – | inactive | inactive | inactive | inactive | – | inactive | inactive | inactive | – | – | –
3 | COc1cccc2c1cc([N+](=O)[O-])c1c(C(=O)O)cc3c(c12)OCO3 | – | 6.86 µM (active) | inactive | – | 12.2 µM (active) | 12.2 µM (active) | 1.54 µM (active) | inactive | 19.3 µM (active) | 48.6 µM (active) | 48.6 µM (active) | 54.5 µM (active) | inactive | inactive | inactive | inactive | – | – | –
4 | CC(=O)[C@H]1CC[C@H]2[C@@H]3CC[C@H]4C[C@H](O)CC[C@]4(C)[C@H]3C(=O)C[C@]12C | inactive | inactive | inactive | inactive | inactive | inactive | inactive | inactive | inactive | inactive | – | inactive | – | inactive | – | – | inactive | – | –
5 | O=[N+]([O-])c1cccc2c([N+](=O)[O-])cccc12 | – | – | inactive | inactive | inactive | inactive | inactive | – | – | – | 10.9 µM (active) | – | – | inactive | inactive | inactive | – | 61.4 µM (active) | inactive
6 | O=C(O)c1cccc(Cl)c1 | inactive | inactive | inactive | inactive | inactive | inactive | inactive | inactive | inactive | inactive | inactive | inactive | inactive | inactive | inactive | inactive | – | – | –
7 | N#CCNCC#N | inactive | inactive | inactive | inactive | – | inactive | – | inactive | inactive | inactive | inactive | inactive | inactive | – | inactive | inactive | – | – | –
8 | CC(CCc1ccccc1)NC(C)C(O)c1ccc(O)cc1 (stereo unspecified) | inactive | inactive | inactive | inactive | inactive | inactive | – | – | – | inactive | – | inactive | inactive | inactive | inactive | inactive | inactive | – | –
9 | Cc1ncsc1CCCl | inactive | inactive | inactive | inactive | inactive | inactive | inactive | inactive | inactive | inactive | inactive | inactive | inactive | inactive | inactive | inactive | inactive | – | –
10 | CSc1ccc(C(=O)C(C)(C)N2CCOCC2)cc1 | inactive | – | inactive | inactive | inactive | inactive | inactive | inactive | – | inactive | inactive | inactive | inactive | inactive | – | – | – | – | –
11 | CCCSC(=O)Cl | inactive | inactive | inactive | inactive | inactive | inactive | inactive | inactive | inactive | inactive | inactive | inactive | inactive | inactive | inactive | inactive | – | – | –
12 | CC(C)COP(=O)(OCC(C)C)OCC(C)C | inactive | – | inactive | inactive | inactive | inactive | inactive | inactive | inactive | inactive | inactive | inactive | – | – | inactive | inactive | – | – | –
13 | CCCCN(CCCCO)N=O | inactive | – | inactive | inactive | inactive | inactive | inactive | inactive | inactive | inactive | inactive | – | inactive | inactive | inactive | inactive | – | – | –
14 | CC1=C(C(=O)Nc2ccccc2)S(=O)(=O)CCO1 | inactive | 48.5 µM (active) | inactive | inactive | – | 27.3 µM (active) | 3.06 µM (active) | – | – | inactive | inactive | inactive | – | inactive | inactive | inactive | – | – | –
15 | O=C1CN2CCOC2(c2ccccc2Cl)c2cc(Cl)ccc2N1 (stereo unspecified) | inactive | inactive | inactive | inactive | inactive | inactive | inactive | – | – | inactive | inactive | inactive | inactive | inactive | inactive | inactive | – | – | –
16 | O=C(NCO)NCO | inactive | inactive | inactive | inactive | inactive | inactive | inactive | – | – | inactive | inactive | – | inactive | inactive | inactive | inactive | – | – | –

Source: PubChem BioAssay (Tox21)
